Bioassay records (PubChem)
In the library only some 4.1% were active in any assay of this set; here they are far more common.
NSD2 HMT inh – blocks human histone methyltransferase NSD2; O96028; NSD2 peptide methylation, AlphaScreen, 120 min; inhibition, % at 12.5 µM; 310,000 tested, 0.54% active; in the data active = inhibition above about 50%
HIV Env fusion – blocks HIV Env-driven cell-cell fusion; HeLa-JRFL Env/CEM21 cell fusion, luciferase; inhibition, % at 12.3 µM; 360,000 tested, 1.1% active; AID 651610;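 active = mean replicate inhibition score of at least 50 and every replicate individually at or above 50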;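 note: 0% = plate neutral controls and 100% = maraviroc near 300 nM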
F508del corr – CFTR F508del correction in bronchial cells | CFBE cells, YFP halide quenching; stimulated with forskolin plus potentiator P3; % fluorescence drop versus neutral controls | activity (quench increase), % at 7.58 µM | 350,000 tested, 0.36% active;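 active = mean added fluorescence quench of at least 8% versus neutral control, with both replicates also reaching 8%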;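 note: cells transiently co-express mutant CFTR-F508del with the halide-sensitive YFP; corrector assay measuring rescue of mutant channel to the surface after 24 h compound exposure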
PglD DTNB – blocks C. jejuni PglD acetyltransferase activity | 360,000 tested, 0.098% active | purified PglD enzyme, DTNB colorimetric CoA detection | inhibition, % at 12.5 µM | AID 602405; in the data active = inhibition above about 16%, passing the limit was not always enough
ALR inh – human ALR oxidase inhibition via reduced H2O2 | purified ALR, DTT oxidation, H2O2 HRP-luminol luminescence | inhibition, % (concentration not given with the values) | 290,000 tested, 3.8% active;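 active = mean replicate inhibition above about 79%, with every replicate also reaching it, limit read from the data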
Target sequence (P55789 whole entry, looked up): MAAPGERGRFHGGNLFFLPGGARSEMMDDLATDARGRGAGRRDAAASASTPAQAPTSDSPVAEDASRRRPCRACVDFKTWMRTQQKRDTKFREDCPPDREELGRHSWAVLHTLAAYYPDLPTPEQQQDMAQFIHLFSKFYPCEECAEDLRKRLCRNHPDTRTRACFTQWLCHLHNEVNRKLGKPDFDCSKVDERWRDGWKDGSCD
CASP6 VEID inh – blocks human caspase-6 cleavage activity; P55212; purified caspase-6, Z-VEID-R110 cleavage fluorescence; inhibition, % at 12.5 µM; 350,000 tested, 0.53% active; AID 686996;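 active = mean inhibition across replicates at least about 35%, with every replicate also reaching that limit, limit read from the data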;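 note: 0% = median of neutral control wells and 100% = no fluorescence left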
Target sequence (P55212 24-179 limits assumed): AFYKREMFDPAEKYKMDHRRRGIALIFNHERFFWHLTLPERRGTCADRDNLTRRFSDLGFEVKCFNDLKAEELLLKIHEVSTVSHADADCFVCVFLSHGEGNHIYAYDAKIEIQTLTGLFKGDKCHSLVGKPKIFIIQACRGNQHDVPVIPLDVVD
Target sequence (P55212 194-293 limits assumed): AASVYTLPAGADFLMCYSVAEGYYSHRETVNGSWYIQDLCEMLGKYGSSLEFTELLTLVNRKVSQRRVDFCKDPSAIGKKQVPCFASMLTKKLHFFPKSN
Starred values were filed as active, the others as inactive; ? = inconclusive; / = no result given; [ ] = another dose, or the depositor's remark.

SMILES	NSD2 HMT inh	HIV Env fusion	F508del corr	PglD DTNB	ALR inh	CASP6 VEID inh
Cc1ccccc1NC(=S)N/N=C/c1ccc(O)cc1O	3	-59	2	3	99*	11
C[C@H]1CN([C@@H](C)CO)C(=O)c2cccc(NC(=O)c3ccc(-c4nccs4)cc3)c2O[C@@H]1CN(C)S(=O)(=O)c1ccc(F)cc1	/	/	2	-3	/	-1
N#Cc1c(NC(=O)c2ccc([N+](=O)[O-])o2)sc2c1CCC2	/	-49	0	-1	/	59*
CCOc1cc(/C=N/NC(=O)CCc2n[nH]c(=O)[nH]c2=O)ccc1O	10	8	-3	-3	99*	2
CN1C(=O)c2cc(NC(=O)C3CC3)ccc2OC[C@H]2O[C@H](CC(=O)O)CC[C@@H]21	/	/	-2	/	/	2
C[C@H](CO)N1C[C@H](C)[C@H](CN(C)C(=O)c2ccccn2)Oc2ncc(C#Cc3ccccn3)cc2C1=O	/	-2[16.7 µM]	-2	3	/	4
CCCCn1nc(NC(=O)CC)c2cc3cc(OC)ccc3nc21	-4	-4	9.6*	-2	-5	-1
Cc1oc(-c2ccccc2F)nc1CS(=O)CC(=O)NC1CCCC1 (stereo unspecified)	5	3	0	/	99*	-1
COc1ccccc1CCNC(C)CCc1ccc(O)cc1 (stereo unspecified)	32	11	-2	2	32	1
C[C@@H]1CN([C@H](C)CO)C(=O)c2cccc(NC(=O)C3CC3)c2O[C@H]1CN(C)Cc1ccc(-c2ccccc2)cc1	/	/	-3	-1	/	0
CCc1ccc(C(=O)CSc2nc(N)cc(=O)[nH]2)cc1	-1	9	0	-2	/	-1
CCCNC(=O)[C@@H]1[C@@H](CO)[C@@H]2Cn3c(ccc(-c4ccccc4OC)c3=O)[C@@H]2N1S(C)(=O)=O	/	/	1	/	/	2
O=C(CSC1=NCCN1)Nc1ccccc1[N+](=O)[O-]	0	-5	1	/	99*	-1
CCn1c(SCc2ccc(C(=O)Nc3nccs3)cc2)nnc1-c1ccc(NC(C)=O)cc1	-3	/	/	-2	99*	/
COC(=O)CNC(c1ccccc1)c1cc(C)ccc1NC(=O)CNC(=O)OCc1ccccc1 (stereo unspecified)	/	73*	/	3	0	/
CC(=O)C1=C(O)C(=O)N(Cc2ccccc2)C1c1cccs1 (stereo unspecified)	4	13	/	5	2	/
Cc1ccc(N2C(=O)CS/C2=N\C(=S)Nc2ccccc2)cc1	3	-1	-34	0	90*	-6
C[C@H](CO)N1C[C@H](C)[C@@H](CN(C)CC2CC2)Oc2cc(C#CC(C)(C)O)ccc2S1(=O)=O	/	-1[16.7 µM]	0	-9	/	1
CO[C@@H]1CN(C)C(=O)c2ccc(NC(=O)Nc3ccccc3Cl)cc2OC[C@@H](C)N(Cc2ccccc2C(=O)O)C[C@H]1C	/	/	0	3	/	1
C(=N\Nc1nc(Nc2ccccc2)nc(N2CCOCC2)n1)/c1c[nH]c2ccccc12	0	70*	/	/	8	/
Nc1nc(N)nc(-c2cc(O)ccc2O)n1	/	53	-1	4	91*	0
O=C(Nc1ccc2c(c1)[C@H]1C[C@H](CC(=O)N3CCOCC3)O[C@H](CO)[C@H]1O2)c1cccnc1	/	6[16.7 µM]	4	0	/	5
COc1ccc(S(=O)(=O)N[C@@H]2C=C[C@H](CC(=O)N3CCC(Cc4ccccc4)CC3)O[C@@H]2CO)cc1	/	63*[16.7 µM]	-4	2	/	1
O=C(c1cccs1)N1CCN=C1SCc1cccnc1	/	-17	/	2	99*	/
O=C1Nc2ccccc2N(O)N1c1cc(-c2cccc(Cl)c2)no1	1	-83	/	/	79*	/
SMILES	NSD2 HMT inh	HIV Env fusion	F508del corr	PglD DTNB	ALR inh	CASP6 VEID inh
COc1ccc(N2CCN(C(=O)Cc3nn(C)c(=O)c4ccccc34)CC2)cc1	-5	61*	/	2	?	/
CCCCCc1ccc(OCCCC[n+]2cccc(C)c2)c(CCCCC)c1	-3	56*	8	/	-2	-41
COc1cc2oc(=O)cc(-c3ccc(-c4ccc(CO)cc4)cc3)c2c(OC)c1OC	/	118*	-4	-4	/	2
COCCn1c(SCC(=O)Nc2ccc(C(N)=O)cc2)nc2c([nH]c3ccccc32)c1=O	-1	7	1	-1	99*	-3
Cc1cc(C(=O)N2CCC2(C)C(=O)NCCC#N)nn1C (stereo unspecified)	0	-8	-1	-4	/	2
C[C@@H]1CCCCO[C@H](CN(C)CC2CCCCC2)[C@H](C)CN([C@@H](C)CO)C(=O)c2cc(NC(=O)C3CCCCC3)ccc2O1	/	-2[16.7 µM]	0	0	/	0
NCC[C@H]1CC[C@@H](NC(=O)C2CCCC2)[C@H](CO)O1	/	-10[16.7 µM]	-1	0	/	-7
C[C@@H]1CCCCO[C@H](CN(C)C(=O)Nc2ccc3c(c2)OCO3)[C@H](C)CN([C@@H](C)CO)C(=O)c2cc(NC(=O)Cc3ccccc3)ccc2O1	/	9[16.7 µM]	0	8	/	/
Cn1c(SCC(=O)c2ccc(-c3ccccc3)cc2)nnc1-c1ccco1	26	-25	/	-6	88*	/
COc1ccccc1N1CCN(CCOc2c(OC)cccc2OC)CC1	/	63*	/	/	-2	/
CC(C)NC1=C(Cl)C(=O)c2ccccc2C1=O	34	/	/	-7	-17	/
CC(C)(C)NC(=O)/C(=C/c1ccco1)c1ccccc1	0	/	/	2	90*	/
COc1ccc(NC(=O)N(C)C[C@H]2OCCCC[C@@H](C)Oc3ccc(N(C)C)cc3C(=O)N([C@@H](C)CO)C[C@H]2C)cc1	/	5[16.7 µM]	2	/	/	/
O=C(COc1ccc([N+](=O)[O-])cc1)NNC(=S)NC(=O)c1ccc(Br)cc1	-1	-1	0	/	/	0
CCCC1C(=O)Nc2ccccc2N1C(=O)c1ccc(C(C)(C)C)cc1 (stereo unspecified)	3	62*	-3	1	-4	5
S=c1nc(-c2cc(Cl)cc(Cl)c2)[nH][nH]1	-1	9	/	/	98*	-3
C[C@@H]1CN([C@@H](C)CO)C(=O)c2cc(NC(=O)CCCN(C)C)ccc2O[C@@H](C)CCCCO[C@@H]1CN(C)Cc1ccc2c(c1)OCO2	/	/	-2	/	/	0
COc1ccc2nc(N/C(N)=N/S(C)(=O)=O)nc(C)c2c1	9	61*	-2	-1	/	-2
O=C(NCC(c1ccco1)N1CCc2ccccc21)c1ccccc1Cl (stereo unspecified)	3	-1	4	1	98*	33
C[C@@H]1CCCCO[C@@H](CN(C)C)[C@H](C)CN([C@H](C)CO)C(=O)c2cc(NC(=O)C3CCCCC3)ccc2O1	/	-6[16.7 µM]	-2	/	/	/
O=C(CCN1C(=O)/C(=C/c2cccs2)SC1=S)Nc1ccc(C(=O)O)c(O)c1	39	-5	-2	-2	79*	/
